Experimental findings from PubChem BioAssay (NCATS) are described below.

For one assay, the target named is Furin (Homo sapiens) (UniProt P09958). In words: Furin counterscreen qHTS for Zika virus inhibitors (AID 1347149). Further: nearly all actives have a fitted effect of over 70% in size. Further: potency means the concentration at half of the fitted maximal effect.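 On activity change, negative = inhibition: purified recombinant full-length human furin enzyme at 5 nM; fluorescence gain from furin cutting a BOC-RVRR-AMC peptide substrate over 15 min; top concentration of the series differs between compounds; plate controls were no-inhibitor control for no effect and no-enzyme control for full effect.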 Put shortly: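 Fluorogenic cleavage of BOC-RVRR-AMC (2 microM final, Km ~15 µM) was monitored (ex 340, em 450 nm) at 37C after 15 min RT preincubation of 5 nM furin with compounds in HEPES pH 7.0 buffer with CaCl2 and Triton X-100. Percent inhibition was fitted to a 4-parameter Hill curve.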
Sequence of Furin (Homo sapiens) (P09958 whole entry, looked up): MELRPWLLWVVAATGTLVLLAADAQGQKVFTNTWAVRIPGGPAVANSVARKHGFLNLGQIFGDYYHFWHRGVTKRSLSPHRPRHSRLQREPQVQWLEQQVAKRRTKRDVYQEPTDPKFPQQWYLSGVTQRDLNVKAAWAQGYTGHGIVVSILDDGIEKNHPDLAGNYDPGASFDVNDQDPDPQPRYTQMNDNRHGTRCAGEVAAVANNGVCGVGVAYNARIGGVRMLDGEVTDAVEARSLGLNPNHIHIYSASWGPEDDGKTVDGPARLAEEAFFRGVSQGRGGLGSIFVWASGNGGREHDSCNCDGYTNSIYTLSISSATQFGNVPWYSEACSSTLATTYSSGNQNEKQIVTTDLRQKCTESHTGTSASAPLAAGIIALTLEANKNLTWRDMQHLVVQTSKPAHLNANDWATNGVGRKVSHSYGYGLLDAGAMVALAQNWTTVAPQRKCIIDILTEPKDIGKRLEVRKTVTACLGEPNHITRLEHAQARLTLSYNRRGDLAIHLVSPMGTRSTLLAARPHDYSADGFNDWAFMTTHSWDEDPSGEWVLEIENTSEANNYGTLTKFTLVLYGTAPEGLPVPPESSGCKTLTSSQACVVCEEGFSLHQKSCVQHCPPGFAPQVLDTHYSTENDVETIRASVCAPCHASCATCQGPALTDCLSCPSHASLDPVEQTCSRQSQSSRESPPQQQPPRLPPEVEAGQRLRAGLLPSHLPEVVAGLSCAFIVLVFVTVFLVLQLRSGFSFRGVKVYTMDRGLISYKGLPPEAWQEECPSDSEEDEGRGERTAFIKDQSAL
For orientation: Counterscreens check selectivity or assay interference.

Assay [1] in a line: Confirmatory screen NINDS Rhodamine qHTS for Zika virus inhibitors (AID 1347161). Further: potency means the concentration at half of the fitted maximal effect; nearly all actives have a fitted effect of over 60% in size. Put shortly:
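Single-chain NS2B-NS3 protease, 25 nM, pH 8.0; compounds preincubated 15 min. Activity: Rhodamine110 release from 1.5 microM substrate over 15 min, room temperature, data fitted to 4-parameter Hill.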

Assay [2] relates to Zika virus NS2B-NS3 protease (linked). In words: 384 well plate NINDS AMC confirmatory qHTS for Zika virus inhibitors (AID 1347163). Further: potency means the concentration at half of the fitted maximal effect; nearly all actives have a fitted effect of over 50% in size. Put shortly: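 Linked NS2B-NS3 protease (final 5 nM, 30 nM or 60 nM) was preincubated with compounds (final up to 1 mM) for ~15 minutes. Ac-VKTGKR-AMC substrate (final 30 microM) then reacted for 25 minutes at room temperature in the dark. Fluorescence (ex 355/em 460 nm) was normalized to no-enzyme and no-inhibitor controls.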

In assay [3] the test system is Zika virus NS2B-NS3 protease (linked construct). Nature of the assay: 384 well plate NINDS Rhodamine confirmatory qHTS for Zika virus inhibitors (AID 1347164).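 Further: fluorescence from protease cleavage of Ac-LKRR-rhodamine 110 substrate; potency means the concentration at half of the fitted maximal effect; nearly all actives have a fitted effect of over 65% in size.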 Put shortly: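 Linked NS2B-NS3 protease (final 5, 30 or 60 nM) preincubated ~15 minutes with compounds, then 10 microM Ac-LKRR-Rhodamine 110 added. Fluorescence (485/538 nm) read after 25 minutes at room temperature, normalized to no-enzyme and no-inhibitor controls.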
Background: Quantitative high-throughput screening tests each substance at several concentrations.

Assay [4] in a line: Tertiary RLuc qRT-PCR qHTS assay for Zika virus inhibitors (AID 1347169). Further: top concentration of the series differs between compounds; on the % scale 0 is the no-effect control and ±100 the full control effect; nearly all actives have a fitted effect of over 55% in size. An outline of the steps:
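Vero cells (1,000/well) infected with recombinant ZIKV-RLuc (Cambodian) at MOI 1-2 after compound addition, 48-72 hrs at 37 degrees C. Live-cell Renilla luciferase substrate added; luminescence read after 1-1.5 hrs.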
(In general: In qPCR the cycle at which signal appears reflects the starting amount.)

Assay [5] can be described thus: ZIKV-mCherry secondary qHTS for Zika virus inhibitors (AID 1347158). Further: top concentration of the series differs between compounds. Put shortly:
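Vero, 5,000 cells/well, o/n 37 °C; cpd pin-transferred in DMSO; ZIKV-mCherry MOI 1, 48-72 h 37 °C; 32% PFA stock fix, Hoechst; imaged 10x DAPI/mCherry; mCherry+ threshold 450 RFU; % infection.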

Assay [6] has as its target Cytochrome P450 1A2 (Homo sapiens) (UniProt P05177). Nature of the assay: p450-cyp1a2 (AID 410; calls by dose curve; further: potency means the concentration at half of the fitted maximal effect). Put shortly:
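Luminescent readout of luciferin formed from Luciferin-ME by human CYP1A2; data normalized against complete inhibition by 57 uM furafylline. Enzyme 20nM, substrate 100uM at Km, 100mM KPO4 buffer, 60 min reaction at room temperature.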

Assay [7] addresses Glucocorticoid receptor (Homo sapiens) (UniProt P04150). Nature of the assay: GR-GFP Redistribution (AID 450;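 active means compounds whose dose series gives a full or clear partial fitted curve of increased nuclear translocation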; further: potency means the concentration at half of the fitted maximal effect). The note with it: U2OS GR-GFP nuclear translocation, laser cytometry, 2 h.
Assay [8] has the same target. Nature of the assay: GR-EFC Redistribution (AID 451; calls by dose curve; further: potency means the concentration at half of the fitted maximal effect). The note with it: CHO-K1 GR-EFC translocation, beta-gal luminescence, 2 h. An outline of the steps: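 CHO-K1 cells expressing nuclear EA and GR-ED fragments of b-gal; compounds titrated up to 46 uM final, 2 h at 37 C. GR nuclear translocation read as complemented b-gal luminescence after 1 h RT detection.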
The target of assay [9] is Cytochrome P450 3A4 (Homo sapiens) (UniProt P08684). Nature of the assay: qHTS Assay for Activators of Cytochrome P450 3A4 (AID 885). Further: nearly all actives have a fitted effect of over 65% in size. Put shortly:
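Steps: enzyme/substrate mix dispensed; compound added, 10 min RT; NADPH regeneration solution added, 60 min RT; luciferin detection buffer stops reaction; 20 min later luminescence measured.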

Assay [10] has as its target DNA dC->dU-editing enzyme APOBEC-3G (Homo sapiens) (UniProt Q9HC16). In words: qHTS for inhibitors of Vif-A3G interactions: Validation (AID 588379). Further: 0% is about no effect. Put shortly: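 HeLa cells stably expressing Vif and A3G-eYFP, 700 cells/well, incubated overnight at 37 deg C, then exposed to compound overnight at 37 deg C. Inhibition of Vif-mediated degradation read as increased yellow fluorescence (Ex 488/Em 500-530) by laser-scanning cytometry.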

Assay [11] concerns the target Rap guanine nucleotide exchange factor 4 (Homo sapiens) (UniProt Q8WZA2). In words: Confirmatory qHTS for antagonist of cAMP-regulated guanine nucleotide exchange factor 4 (EPAC2) (AID 1645885). Further: nearly all actives have a fitted effect of over 25% in size. Further: potency means the concentration at half of the fitted maximal effect. On activity change, negative = inhibition: on the % scale 0 is the no-effect control and ±100 the full control effect.
Assay [12] addresses Cytochrome P450 3A4 (Homo sapiens) (UniProt P08684). In words: qHTS Assay for Inhibitors and Substrates of Cytochrome P450 3A4 (AID 884). Further: on the % scale 0 is the no-effect control and ±100 the full control effect; nearly all actives have a fitted effect of over 50% in size. Put shortly: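 20 nM human CYP3A4 with 25 uM Luciferin-PPXE (at KM) in 200 mM KPO4, preincubated 10 min with compound; NADPH regeneration started a 60 min RT reaction. Luciferin detected by luminescence, normalized to 57 uM ketoconazole as full inhibition.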

A short description of assay [13]: Confirmation and Secondary Assay for Modulators of Hemoglobin Beta Chain Splicing at IVS2 654 locus (AID 910).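 Further: HeLa cells stably carrying EGFP split by mutant beta-globin IVS2-654 intron; % of control where 0% means no effect.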 Put shortly: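 HeLa cells stably expressing EGFP interrupted by β-globin IVS2-654 intron, seeded overnight in Opti-MEM/2% FCS, then treated 2 days at 37 °C. Restored splicing read as total peak GFP intensity per well by laser scanning cytometry (488 nm excitation, 500–520 nm emission); 500 nM antisense PNA as control.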

Assay [14] can be described thus: Confirmation and Secondary Assay for Modulators of Hemoglobin Beta Chain Splicing at IVS2 705 locus (AID 930).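 Further: HeLa cells stably expressing the EGFP-705 splicing reporter; GFP fluorescence per well restored by corrected splicing of the IVS2-705 intron in EGFP; % of control where 0% means no effect.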 Put shortly:
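HeLa cells stably carrying EGFP interrupted by mutant beta-globin intron 2 (IVS2-705) treated 2 days at 37C with compound; 500 nM antisense PNA as control. Correct splicing read as total peak GFP intensity per well by laser-scanning cytometry.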

Assay [15] in a line: qHTS Assay for Lipid Storage Modulators (AID 1519; calls by dose curve; further: potency means the concentration at half of the fitted maximal effect; on activity change, negative = inhibition: on the % scale 0 is the no-effect control and ±100 the full control effect). The note with it: Drosophila S3 cells, BODIPY lipid droplet/cell ratio, laser cytometry, cells loaded with oleic acid. An outline of the steps: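 Cells seeded at 5,000 per well were treated with compounds over a concentration series and loaded with oleic acid (400 uM, as added). Lipid droplet fluorescence (488 nm excitation, 500-530 nm channel) was read by laser-scanning cytometry and normalized to 20 uM Triacsin C.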

Assay [16] concerns the target Rap guanine nucleotide exchange factor 3 (Homo sapiens) (UniProt O95398). In words: Confirmatory qHTS for antagonist of cAMP-regulated guanine nucleotide exchange factor 3 (EPAC1) (AID 1645880). Further: potency means the concentration at half of the fitted maximal effect; nearly all actives have a fitted effect of over 55% in size. Put shortly:
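Nucleotide exchange uses 100 nM EPAC1, 250 nM RAP1B-BODIPY-GDP and 50 uM GDP, with compounds in a concentration-titration series. After 5 min at room temperature, fluorescence (480 nm ex/540 nm em) is read every 5 min for 30 min. Data are normalized to control ATA and DMSO.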

Assay [17] has as its target Cytochrome P450 2D6 (Homo sapiens) (UniProt P10635). Nature of the assay: Cytochrome P450 family 2 subfamily D member 6 (CYP2D6) small molecule antagonists: luciferase biochemical (cell-free) qHTS assay (AID 1645840; active means well fitted curve in the direction sought with a large enough effect in the repeat runs; an effect the other way counts as inactive or inconclusive; further: potency means the concentration at half of the fitted maximal effect; nearly all actives have a fitted effect of over 55% in size). Put shortly: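 P450-Glo luminescent screen: recombinant CYP2D6 enzyme–proluciferin substrate mix preincubated with compound 10 min at room temperature, then NADPH regeneration added for 1 h at room temperature. Detection reagent added for 20 min; luciferin light read as relative luminescence units.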

In assay [18] the target is Cytochrome P450 2C9 (Homo sapiens) (UniProt P11712). In words: Cytochrome P450 family 2 subfamily C member 9 (CYP2C9) small molecule antagonists: luciferase biochemical (cell-free) qHTS assay (AID 1645842; active means well fitted curve in the direction sought with a large enough effect in the repeat runs; an effect the other way counts as inactive or inconclusive; further: potency means the concentration at half of the fitted maximal effect; nearly all actives have a fitted effect of over 55% in size). An outline of the steps: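 Luminescence, after 20 min with luciferin detection reagent, reflected CYP2C9 turnover during a 1 h NADPH-driven reaction at 37C. Enzyme-substrate mix contained 0.4% bovine serum albumin and was preincubated with compound 10 min at room temperature.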

The target in assay [19] is Phospholipid hydroperoxide glutathione peroxidase GPX4 (Homo sapiens) (UniProt P36969). In words: Primary qHTS Assay for Inhibitors of Recombinant Selenoprotein Glutathione Peroxidase 4 (GPX4) (AID 1845192). Further: potency means the concentration at half of the fitted maximal effect; nearly all actives have a fitted effect of over 65% in size. The note with it: outcome: dose series up to 50 µM unless noted. An outline of the steps:
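GR-coupled assay: recombinant GPX4 preincubated 30 min with compound at room temperature; final 200 nM GPX4, 1 mM GSH, 0.5 mM cumene hydroperoxide, 0.5 mM NADPH, 100 nM GR, 0.01% BSA, pH 7.5 Tris. NADPH fluorescence (340/450 nm) read at 0 and 15 min.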

[20] abbreviates: measured here: cell count channel max response.
Where [21] appears, read: measured here: lipid channel max response.

Results filed as inconclusive are left out. Active and inactive are the calls of the source. Unless noted, the call rests on the fitted dose curve; in most records, active means well fitted curve in the direction sought with a large enough effect; inconclusive means small, poorly fitted or top-dose-only effect, or another doubt; inactive means no such curve, though single readings can be large; an effect the other way counts as inactive or inconclusive.

Sequence of Glucocorticoid receptor (Homo sapiens) (P04150 whole entry, looked up, the tested form may be a part): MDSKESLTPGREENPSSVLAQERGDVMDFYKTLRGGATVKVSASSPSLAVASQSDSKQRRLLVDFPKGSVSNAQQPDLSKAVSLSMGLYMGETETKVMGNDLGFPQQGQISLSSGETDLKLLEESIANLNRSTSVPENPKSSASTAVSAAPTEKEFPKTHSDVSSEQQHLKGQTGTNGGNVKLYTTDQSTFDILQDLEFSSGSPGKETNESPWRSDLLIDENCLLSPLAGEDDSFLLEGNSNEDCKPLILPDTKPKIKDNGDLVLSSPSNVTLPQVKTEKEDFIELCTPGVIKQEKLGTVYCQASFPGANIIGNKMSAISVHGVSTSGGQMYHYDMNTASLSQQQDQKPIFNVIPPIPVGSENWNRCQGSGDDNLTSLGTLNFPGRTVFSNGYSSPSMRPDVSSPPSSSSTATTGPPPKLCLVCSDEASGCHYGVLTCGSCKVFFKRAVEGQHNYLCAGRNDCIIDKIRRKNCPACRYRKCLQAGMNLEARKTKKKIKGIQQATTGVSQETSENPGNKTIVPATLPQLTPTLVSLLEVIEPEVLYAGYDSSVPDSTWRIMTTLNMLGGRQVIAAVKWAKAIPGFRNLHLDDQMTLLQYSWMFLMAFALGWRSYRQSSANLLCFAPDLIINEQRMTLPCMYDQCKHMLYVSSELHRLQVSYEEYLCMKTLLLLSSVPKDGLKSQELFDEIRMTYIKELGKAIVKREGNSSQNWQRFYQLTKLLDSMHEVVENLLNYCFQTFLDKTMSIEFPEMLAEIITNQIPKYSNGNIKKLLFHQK
Sequence of Cytochrome P450 3A4 (Homo sapiens) (P08684 whole entry, looked up): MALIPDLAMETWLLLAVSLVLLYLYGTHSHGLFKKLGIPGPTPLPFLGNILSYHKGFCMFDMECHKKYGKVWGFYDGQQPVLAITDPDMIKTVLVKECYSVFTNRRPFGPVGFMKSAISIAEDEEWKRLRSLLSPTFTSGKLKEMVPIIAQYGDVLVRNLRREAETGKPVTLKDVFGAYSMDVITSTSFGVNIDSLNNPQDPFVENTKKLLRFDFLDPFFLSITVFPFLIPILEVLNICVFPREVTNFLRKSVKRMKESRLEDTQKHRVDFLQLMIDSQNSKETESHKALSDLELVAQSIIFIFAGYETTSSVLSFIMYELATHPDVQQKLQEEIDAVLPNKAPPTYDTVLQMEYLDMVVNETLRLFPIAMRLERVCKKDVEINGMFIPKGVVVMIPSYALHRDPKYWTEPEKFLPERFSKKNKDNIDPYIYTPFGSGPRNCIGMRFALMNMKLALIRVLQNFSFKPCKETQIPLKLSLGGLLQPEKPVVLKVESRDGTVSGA
Sequence of Rap guanine nucleotide exchange factor 4 (Homo sapiens) (Q8WZA2 whole entry, looked up): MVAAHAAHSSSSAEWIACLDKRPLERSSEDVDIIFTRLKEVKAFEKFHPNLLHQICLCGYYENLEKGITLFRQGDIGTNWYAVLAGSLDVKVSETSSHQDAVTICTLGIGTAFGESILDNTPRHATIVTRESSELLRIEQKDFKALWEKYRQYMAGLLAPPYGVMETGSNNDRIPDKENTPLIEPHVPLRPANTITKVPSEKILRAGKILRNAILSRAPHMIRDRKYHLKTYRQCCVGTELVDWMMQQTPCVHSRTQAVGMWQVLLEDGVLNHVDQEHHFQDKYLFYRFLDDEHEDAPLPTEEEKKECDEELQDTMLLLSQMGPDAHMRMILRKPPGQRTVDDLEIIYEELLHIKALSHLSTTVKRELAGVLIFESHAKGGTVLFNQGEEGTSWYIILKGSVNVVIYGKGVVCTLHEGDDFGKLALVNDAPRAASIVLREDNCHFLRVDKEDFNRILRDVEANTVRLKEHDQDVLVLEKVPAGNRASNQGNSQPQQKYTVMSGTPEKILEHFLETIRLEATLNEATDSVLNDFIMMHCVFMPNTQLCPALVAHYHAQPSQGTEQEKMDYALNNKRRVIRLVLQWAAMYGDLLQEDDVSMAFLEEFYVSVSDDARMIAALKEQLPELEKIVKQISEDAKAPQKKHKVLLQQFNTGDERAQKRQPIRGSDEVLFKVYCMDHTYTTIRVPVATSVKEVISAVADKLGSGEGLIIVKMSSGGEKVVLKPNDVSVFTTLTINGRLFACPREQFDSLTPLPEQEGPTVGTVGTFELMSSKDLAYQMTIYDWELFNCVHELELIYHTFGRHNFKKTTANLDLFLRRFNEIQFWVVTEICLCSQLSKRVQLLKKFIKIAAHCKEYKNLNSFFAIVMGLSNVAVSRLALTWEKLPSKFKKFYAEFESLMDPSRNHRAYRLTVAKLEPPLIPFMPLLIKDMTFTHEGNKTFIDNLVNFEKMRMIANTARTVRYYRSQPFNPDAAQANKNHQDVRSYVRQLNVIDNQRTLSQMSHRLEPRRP
Sequence of Rap guanine nucleotide exchange factor 3 (Homo sapiens) (O95398 whole entry, looked up): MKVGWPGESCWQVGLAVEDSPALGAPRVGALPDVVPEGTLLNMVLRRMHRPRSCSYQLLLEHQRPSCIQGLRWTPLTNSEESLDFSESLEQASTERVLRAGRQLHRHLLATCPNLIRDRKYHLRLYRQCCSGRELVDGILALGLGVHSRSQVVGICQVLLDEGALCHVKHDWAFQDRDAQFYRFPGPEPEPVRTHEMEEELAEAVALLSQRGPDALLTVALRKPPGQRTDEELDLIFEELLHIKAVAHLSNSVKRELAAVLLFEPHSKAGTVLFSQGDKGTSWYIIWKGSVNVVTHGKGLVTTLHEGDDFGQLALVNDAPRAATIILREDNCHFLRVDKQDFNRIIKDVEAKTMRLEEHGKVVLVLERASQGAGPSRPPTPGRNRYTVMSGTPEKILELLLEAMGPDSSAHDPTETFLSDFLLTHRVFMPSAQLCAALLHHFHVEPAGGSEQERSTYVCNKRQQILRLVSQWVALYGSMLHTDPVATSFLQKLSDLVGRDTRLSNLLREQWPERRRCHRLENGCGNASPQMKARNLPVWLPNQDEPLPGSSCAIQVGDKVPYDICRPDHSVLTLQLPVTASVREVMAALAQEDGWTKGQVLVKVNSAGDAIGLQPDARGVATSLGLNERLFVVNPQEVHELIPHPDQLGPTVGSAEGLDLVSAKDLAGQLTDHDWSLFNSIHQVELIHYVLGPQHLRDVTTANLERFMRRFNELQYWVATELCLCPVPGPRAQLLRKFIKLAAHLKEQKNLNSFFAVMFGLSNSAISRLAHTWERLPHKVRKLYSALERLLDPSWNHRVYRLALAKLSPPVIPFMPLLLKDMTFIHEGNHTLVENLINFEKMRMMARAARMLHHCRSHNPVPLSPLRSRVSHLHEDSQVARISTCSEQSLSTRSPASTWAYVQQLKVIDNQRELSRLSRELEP
Sequence of Phospholipid hydroperoxide glutathione peroxidase GPX4 (Homo sapiens) (P36969 whole entry, looked up): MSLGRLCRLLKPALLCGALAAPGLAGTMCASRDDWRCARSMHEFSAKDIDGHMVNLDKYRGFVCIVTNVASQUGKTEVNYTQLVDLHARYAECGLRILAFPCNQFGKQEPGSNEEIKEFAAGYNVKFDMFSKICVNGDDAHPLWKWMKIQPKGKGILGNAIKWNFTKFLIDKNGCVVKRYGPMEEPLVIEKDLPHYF
Sequence of Cytochrome P450 1A2 (Homo sapiens) (P05177 whole entry, looked up): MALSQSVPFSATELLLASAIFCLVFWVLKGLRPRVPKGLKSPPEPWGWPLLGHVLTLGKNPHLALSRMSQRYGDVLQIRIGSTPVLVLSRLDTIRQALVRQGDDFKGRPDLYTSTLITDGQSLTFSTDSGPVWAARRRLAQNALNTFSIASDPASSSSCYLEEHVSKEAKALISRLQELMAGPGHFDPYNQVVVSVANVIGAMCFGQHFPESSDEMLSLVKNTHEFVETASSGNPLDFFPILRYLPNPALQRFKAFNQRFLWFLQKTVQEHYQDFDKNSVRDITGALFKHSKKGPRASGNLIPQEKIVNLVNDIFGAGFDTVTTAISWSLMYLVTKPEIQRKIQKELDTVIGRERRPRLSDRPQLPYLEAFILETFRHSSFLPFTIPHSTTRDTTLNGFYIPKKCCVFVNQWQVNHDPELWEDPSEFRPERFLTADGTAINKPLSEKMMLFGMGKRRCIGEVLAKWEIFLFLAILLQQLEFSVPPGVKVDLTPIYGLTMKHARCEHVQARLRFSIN

Turning to `Cc1nn2c(=O)cc(COC(=O)c3ccc(NC(=O)c4ccc(C(C)(C)C)cc4)cc3)nc2s1`, the Potency was 52.7 µM (active) with Furin (Homo sapiens) and 39.8 µM (active) in assay [1].
Regarding `CC(C)CN1CC(COc2ccc3ccccc3c2)Oc2ccnc(-c3ccc(OCC(=O)O)cc3)c2C1=O` (configuration not stated), the Potency result (in the assay with Furin (Homo sapiens); in [4]) was “inactive” each time. Also, the Potency was 355 µM (active) in [2] and 39.8 µM (active) in assay [3].
For the molecule `COc1ccc(C(=O)Nc2ccc(C(=O)OCc3cc(=O)n4nc(C(C)C)sc4n3)cc2)cc1`, the Potency with Furin (Homo sapiens) was 59.1 µM (active). The Potency entry in [5] and in [4] was “inactive” each time.
With `Cc1c(-c2ccc(O)cc2)nn(-c2ccc(O)cc2)c1-c1ccc(OCCN2CCCCC2)cc1`, the Potency in [6] is 12.6 µM (active); in assay [7] it was > 46 µM (inactive); in assay [8], > 46 µM (inactive).
In the case of `Cc1cc(C)cc(C(=O)N(C)[C@H](Cc2ccc(-c3ccccc3)cc2)C(=O)N[C@@H](Cc2c[nH]c3ccccc23)C(=O)O)c1`, the figures for the Potency in assay [7], in assay [8] and in [11] were > 46 µM (inactive), > 46 µM (inactive) and 55.5 µM (active), respectively. Besides, the Potency entry in assay [9] and in [10] was “inactive” in each case.
With `COc1cc(O)c2c(=O)cc(-c3ccc(OC)c(-c4c(O)cc(O)c5c(=O)cc(-c6ccc(O)cc6)oc45)c3)oc2c1`, the Potency entry in [12] is “inactive”.
For `CC(C)=CCCC1(C)C=Cc2c(O)c3c(c(CC=C(C)C)c2O1)OC12C(=CCCC1C(C)(C)O[C@@]2(C/C=C(\C)C(=O)O)C(=O)O)C3=O` (some centres not stated), the molecule was classed as inactive in [13] and in [14]. In addition, the activity change, negative = inhibition in assay [15] (at 57.5 µM (top of the series)) was 7.82% (inactive). The max response in assay [15] (setting [20]) is 0.914%; in assay [15] (setting [21]), 7.86%. Besides, in [16], the Potency is 55.9 µM (active). Further, the Potency result in assay [11] was “inactive”.
For `CCOc1nc2cccc(C(=O)OC(C)OC(=O)OC3CCCCC3)c2n1Cc1ccc(-c2ccccc2-c2nn[nH]n2)cc1` (configuration not stated), in [14], the molecule was called inactive. The Potency in [15] is 7.94 µM (active); in [17], 13.5 µM (active); in [18], 4.77 µM (active); in assay [19] it was 7.94 µM (active). The max response in assay [15] (setting [20]) was -28.3%; in assay [15] (setting [21]), -78.8%.
